Source: PubChem BioAssay
Values joined by “and” are separate entries in the source; they are usually repeats but may differ in a detail not shown here. Equal entries are not always repeated. Some compounds were tested as several samples or in several runs, with calls that do not always agree. Active and inactive are the calls of the source.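 The calls were made as follows, unless noted: active = thallium flux through the channel raised or lowered by more than 3 SD from vehicle-only wells, actives on both sides; inactive = the rest.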

Experiments:
[1] = Wnt pathway potentiators raising nuclear beta-catenin – imaging, WNT3A-conditioned medium, mouse C2C12, NPC library, primary screen (AID 1117326; in the data active = nuclear beta-catenin stimulation mostly above about 4.2%, no sharp cut-off; inactive = mostly below about 10%); settings: stronger effect = higher value
[2] = stimulators of insulin release from INS-1E, primary screen, cell-based, 5 mM glucose, NPC library (AID 1117329;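 active = compound raises insulin release from rat beta cells at 5 mM glucose, no numeric limit stated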); settings: rat INS-1E insulin secretion, at 10 µM, stronger effect = higher value
[3] = growth inhibition of GSK3B-pretreated HCT116 cells – cell-based, CellTiter-Glo, 0.2 to 20 µM (AID 1117336;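 active = compounds lowering colon cancer cell viability after pretreatment blocking the GSK3B kinase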); settings: HCT116 viability after GSK3B inhibitor, at 20 µM, stronger effect = higher value
[4] = inhibition of endothelial tube formation, primary screen, imaging, VEGF stimulated, CD31 staining, tube area, NPC library (AID 1117340;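 active = compound that reduces growth-factor-driven endothelial tube area in a mixed cell culture, no cutoff stated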); settings: VEGF-stimulated ADSC/ECFC co-culture, at 10 µM, stronger effect = higher value
[5] = GLP1 release stimulators, primary, NCI-H716, NPC library (AID 1117341;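 active = compound raises GLP1 secretion from the human gut endocrine cells, with no numeric limit stated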); settings: NCI-H716 cells, at 10 µM, stronger effect = higher value
[6] = HCT116 colon cancer cell growth inhibition, primary screen, CellTiter-Glo luminescence, NPC library (AID 1117342;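 active = compounds that lower survival of HCT116 colon cancer cells in the luminescence readout, no numeric limit stated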); settings: at 20 µM (top of the series)
[7] = reduced SW480 viability measured with CellTiter-Glo, NPC library, primary (AID 1117343;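 active = compounds that lower viability of the colon cancer cells in the luminescence readout, with no numeric limit stated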); settings: CellTiter-Glo luminescence; at 20 µM (top of the series)
[8] = NPC library primary testing for decreased DLD-1 cell viability via CellTiter-Glo (AID 1117346;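 active = compounds that lower survival of DLD-1 colon cancer cells in the luminescence readout, no cutoff given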); settings: DLD-1 viability, CellTiter-Glo luminescence; at 20 µM (top of the series)
[9] = biological target: 6-phosphogluconate dehydrogenase, decarboxylating (Homo sapiens) (UniProt P52209); assay: inhibition of human phosphogluconate dehydrogenase – biochemical, recombinant enzyme, NADPH absorbance, primary screen (AID 1159550;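 active = at least 20% inhibition of 6-phosphogluconate dehydrogenase activity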); settings: recombinant 6PGD, NADPH absorbance 341 nm; at 10 µM; stronger effect = higher value
Sequence of 6-phosphogluconate dehydrogenase, decarboxylating (Homo sapiens) (P52209 whole entry, looked up): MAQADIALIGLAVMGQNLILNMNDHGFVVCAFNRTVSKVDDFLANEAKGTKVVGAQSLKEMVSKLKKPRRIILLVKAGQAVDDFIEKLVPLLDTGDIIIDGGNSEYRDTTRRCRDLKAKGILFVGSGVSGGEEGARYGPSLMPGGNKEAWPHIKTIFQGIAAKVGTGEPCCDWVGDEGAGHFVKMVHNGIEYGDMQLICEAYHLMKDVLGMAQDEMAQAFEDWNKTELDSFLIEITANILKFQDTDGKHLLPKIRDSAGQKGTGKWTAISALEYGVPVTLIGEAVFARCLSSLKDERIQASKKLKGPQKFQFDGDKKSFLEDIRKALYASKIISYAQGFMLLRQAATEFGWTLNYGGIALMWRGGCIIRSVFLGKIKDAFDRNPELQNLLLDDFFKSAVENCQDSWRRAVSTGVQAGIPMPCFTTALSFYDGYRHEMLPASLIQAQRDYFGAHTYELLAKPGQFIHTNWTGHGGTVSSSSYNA

[10] = modulation of C. elegans fzo-1 (AID 1259413; call rule not given here;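 also: fzo-1 mutant C. elegans worms in liquid wells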); settings: C. elegans fzo-1 modulator screen, mean read-out; stronger effect = higher value
[11] = EMT-state selective cytotoxicity in co-culture – imaging, PC-3E GFP, TEM4-18 mCherry, primary screen (AID 1345086;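 active = compounds killing one labelled cell type while sparing the other, by normalised counts and ratio limits, not self-fluorescent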;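 as to all read-outs here: cells exposed to compound for 72 h before imaging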;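 as to red/green cell ratio (normalised): normalised mesenchymal count divided by normalised epithelial count so high means epithelial killing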); settings: PC-3E GFP / TEM4-18 mCherry co-culture, imaging cell counts, at 1 µM; for red/green cell ratio (normalised): actives lie on both sides, counts scaled to control wells, 1 = unselective
[12] = MELAS cybrid and Rieske KO viability enhancers – cell-based, MELAS cybrids, Rieske KO mouse fibroblasts, CellTiter-Glo, primary screen (AID 1508586;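 active = mean z-score across replicates of 1.96 or higher in either the MELAS or the Rieske mutant cell line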;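 also: z relative to plate mean and SD of compound and empty wells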); settings: low glucose
[13] = biological target: NAD(+) hydrolase SARM1 (Homo sapiens) (UniProt Q6SZW1); assay: blocking NAD cleavage by SARM1 SAM-TIR – cell lysate, NAD-Glo luminescence (AID 1508614;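 active = compound whose remaining NAD level is above about 45 nM, limit read from the data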;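 also: higher remaining NAD means stronger inhibition of SARM1 NADase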); settings: SAM-TIR HEK293T lysate NADase, at 1 µM, stronger effect = higher value
Sequence of NAD(+) hydrolase SARM1 (Homo sapiens) (Q6SZW1 whole entry, looked up, the tested form may be a part): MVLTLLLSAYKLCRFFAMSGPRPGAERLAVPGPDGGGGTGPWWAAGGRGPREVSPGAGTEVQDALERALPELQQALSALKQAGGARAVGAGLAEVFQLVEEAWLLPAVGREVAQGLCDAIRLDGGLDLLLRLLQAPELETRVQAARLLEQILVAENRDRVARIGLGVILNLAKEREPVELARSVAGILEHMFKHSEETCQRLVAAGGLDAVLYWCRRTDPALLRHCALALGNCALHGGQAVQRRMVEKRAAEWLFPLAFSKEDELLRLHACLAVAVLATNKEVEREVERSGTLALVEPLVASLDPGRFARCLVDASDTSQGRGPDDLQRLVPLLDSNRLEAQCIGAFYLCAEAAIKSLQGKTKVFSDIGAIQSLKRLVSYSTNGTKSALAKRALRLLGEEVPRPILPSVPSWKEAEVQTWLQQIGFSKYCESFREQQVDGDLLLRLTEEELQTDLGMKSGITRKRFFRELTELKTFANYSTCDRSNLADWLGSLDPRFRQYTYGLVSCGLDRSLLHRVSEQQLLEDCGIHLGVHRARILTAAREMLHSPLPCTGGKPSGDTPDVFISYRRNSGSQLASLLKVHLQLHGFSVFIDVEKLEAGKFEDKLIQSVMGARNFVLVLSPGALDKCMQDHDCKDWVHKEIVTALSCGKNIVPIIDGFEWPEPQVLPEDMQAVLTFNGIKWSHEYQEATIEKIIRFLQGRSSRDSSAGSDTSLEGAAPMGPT

[14] = biological target: Mitogen-activated protein kinase 7 (Homo sapiens) (UniProt Q13164); assay: Gal4-ERK5 driven luciferase induction – cell-based, HTS, primary screen (AID 1508626;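 active = luciferase signal above three times the same-plate solvent-only control wells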;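 also: luciferase driven by Gal4-ERK5 fusion binding five Gal4 sites before minimal TATA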); settings: HeLa Gal4-ERK5 transactivation, 18 h, at 5 µM, stronger effect = higher value
Sequence of Mitogen-activated protein kinase 7 (Homo sapiens) (Q13164 whole entry, looked up, the tested form may be a part): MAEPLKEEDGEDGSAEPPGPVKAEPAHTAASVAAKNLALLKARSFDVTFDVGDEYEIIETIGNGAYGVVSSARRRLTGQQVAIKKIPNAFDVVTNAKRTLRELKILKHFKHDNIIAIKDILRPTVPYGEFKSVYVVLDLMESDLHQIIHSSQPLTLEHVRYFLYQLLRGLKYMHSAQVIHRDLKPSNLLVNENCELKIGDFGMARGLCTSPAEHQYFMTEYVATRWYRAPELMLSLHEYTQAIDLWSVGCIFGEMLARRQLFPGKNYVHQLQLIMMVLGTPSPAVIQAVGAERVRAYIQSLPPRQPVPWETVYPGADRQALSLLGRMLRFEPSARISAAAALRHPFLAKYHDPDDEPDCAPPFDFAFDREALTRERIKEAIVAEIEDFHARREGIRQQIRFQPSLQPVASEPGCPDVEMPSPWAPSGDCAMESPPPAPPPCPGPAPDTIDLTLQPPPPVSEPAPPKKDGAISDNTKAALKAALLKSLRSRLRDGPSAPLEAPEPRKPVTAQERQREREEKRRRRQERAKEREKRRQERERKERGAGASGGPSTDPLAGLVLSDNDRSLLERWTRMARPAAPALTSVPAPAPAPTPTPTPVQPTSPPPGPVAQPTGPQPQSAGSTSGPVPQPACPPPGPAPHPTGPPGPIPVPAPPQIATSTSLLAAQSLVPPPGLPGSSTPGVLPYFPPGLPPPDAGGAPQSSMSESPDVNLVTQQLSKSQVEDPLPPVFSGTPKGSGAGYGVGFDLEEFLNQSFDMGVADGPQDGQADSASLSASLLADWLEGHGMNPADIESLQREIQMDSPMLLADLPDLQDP

F380Y = assay: BK channel mutant inhibitors and activators – cell-based, U2OS BacMam, thallium flux, beta subunits, selectivity assay, profiling panel (AID 1259406); settings: U2OS BacMam BK variants, at 30 µM;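 also: initial slope of Thallos dye fluorescence rise after thallium is added; log ratio against the mean of 0.3% DMSO vehicle wells on the same plate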
F380Y/beta1 = assay: as above; settings: U2OS BacMam BK variants, at 30 µM
F380Y/beta2Delta = assay: as above; settings: U2OS BacMam BK variants, at 30 µM
[15] = growth inhibition, single agents and combos, ICB984, cell-based, cisplatin or BGB combos, synergistic combos for chromothripsis tumors (AID 1671451; call rule not given here;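 also: cells exposed for 96 hours before readout; 0% = vehicle DMSO and 100% = killing by high DMSO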); settings: ICB984 medulloblastoma cells, drug combinations, stronger effect = higher value
[16] = measured here: epithelial PC-3E GFP cell survival
[17] = measured here: mesenchymal TEM4-18 mCherry cell survival
[18] = MELAS cybrid survival, CellTiter-Glo 48 h, stronger effect = higher value
[19] = Rieske KO mouse fibroblast survival, CellTiter-Glo 72 h
[20] = measured here: 5 uM single agent, at 5 µM

CC(C)Cc1ccc(C(C)C(=O)O)cc1 (stereo not drawn)
nuclear beta-catenin stimulation ([1]; at 10 µM): 0.3% (inactive) | nuclear beta-catenin stimulation ([1]; stimulation, at 2 µM): 1.7% | insulin secretion stimulation [2]: -2.6% (inactive) | viability decrease [3]: -2.1% (inactive) | tube area decrease [4]: 0.9% (inactive) | GLP1 secretion stimulation [5]: 0.1% (inactive) | inhibition of viability [6]: -7.8% (inactive) | viability decrease (inhibition) [7]: 21.6% (inactive) | viability decrease (inhibition) [8]: 16.6% (inactive) | inhibition [9]: -4.32% (inactive) | mean signal [10]: 242 (inactive) | red/green cell ratio (normalised) [11]: 1 (inactive) | normalised cell number [11, 16]: 1.11 | normalised cell number [11, 17]: 1.11 | z-score [12, 18]: 0.0693 (inactive) and -0.542 (inactive) | z-score [12, 19]: -0.22 and -1.3 | remaining NAD [13]: 10 nM (inactive) | luciferase signal [14]: 24 AU (inactive) | log fold change Tl+ flux (F380Y): 0.0419 (inactive) | log fold change Tl+ flux (F380Y/beta1): -0.0217 (inactive) | log fold change Tl+ flux (F380Y/beta2Delta): 0.0321 (inactive)

N[C@@H]1CONC1=O
nuclear beta-catenin stimulation ([1]; at 10 µM): 0.4% (inactive) | nuclear beta-catenin stimulation ([1]; stimulation, at 2 µM): 3.4% | insulin secretion stimulation [2]: 1.4% (inactive) | viability decrease [3]: -9.9% (inactive) | tube area decrease [4]: 3.2% (inactive) | GLP1 secretion stimulation [5]: -0.7% (inactive) | inhibition of viability [6]: 8.67% (inactive) | viability decrease (inhibition) [7]: -6.2% (inactive) | viability decrease (inhibition) [8]: -14.1% (inactive) | inhibition [9]: 6.28% (inactive) | mean signal [10]: 211 (inactive) | red/green cell ratio (normalised) [11]: 1.34 (inactive) | normalised cell number [11, 16]: 1.27 | normalised cell number [11, 17]: 1.71 | z-score [12, 18]: 0.819 (inactive) | z-score [12, 19]: 0.724 | remaining NAD [13]: 10 nM (inactive) | luciferase signal [14]: 64 AU (inactive) | log fold change Tl+ flux (F380Y): 0.0411 (inactive) and -0.0245 (inactive) | log fold change Tl+ flux (F380Y/beta1): 0.0612 (inactive) | log fold change Tl+ flux (F380Y/beta2Delta): -0.00859 (inactive) and -0.0479 (inactive)

CN=C(NC#N)NCCSCc1nc[nH]c1C
nuclear beta-catenin stimulation ([1]; at 10 µM): 0.2% (inactive) | nuclear beta-catenin stimulation ([1]; stimulation, at 2 µM): -1.1% | insulin secretion stimulation [2]: 1.3% (inactive) | viability decrease [3]: 10.8% (inactive) | tube area decrease [4]: -5.8% (inactive) | GLP1 secretion stimulation [5]: -0.3% (inactive) | inhibition of viability [6]: 8.17% (inactive) | viability decrease (inhibition) [7]: 36.9% (inactive) | viability decrease (inhibition) [8]: 1.2% (inactive) | inhibition [9]: -10.7% (inactive) | mean signal [10]: 239 (inactive) | red/green cell ratio (normalised) [11]: 1.04 (inactive) | normalised cell number [11, 16]: 1.01 | normalised cell number [11, 17]: 1.05 | z-score [12, 18]: -0.132 (inactive) and 0.533 (inactive) and -0.0775 (inactive) | z-score [12, 19]: -0.116 and -0.0466 and 0.0997 | remaining NAD [13]: 10 nM (inactive) | luciferase signal [14]: 44 AU (inactive) | log fold change Tl+ flux (F380Y): 0.0123 (inactive) | log fold change Tl+ flux (F380Y/beta1): 0.0381 (inactive) | log fold change Tl+ flux (F380Y/beta2Delta): -0.0232 (inactive)

CCN(Cc1ccncc1)C(=O)C(CO)c1ccccc1 (stereo not drawn)
nuclear beta-catenin stimulation ([1]; at 10 µM): 0.5% (inactive) | nuclear beta-catenin stimulation ([1]; stimulation, at 2 µM): -1.9% | insulin secretion stimulation [2]: 1.6% (inactive) | viability decrease [3]: 11.6% (inactive) | tube area decrease [4]: 7.1% (inactive) | GLP1 secretion stimulation [5]: 0.1% (inactive) | inhibition of viability [6]: 14.3% (inactive) | viability decrease (inhibition) [7]: 12% (inactive) | viability decrease (inhibition) [8]: 3.8% (inactive) | inhibition [9]: -16.3% (inactive) | mean signal [10]: 244 (inactive) | red/green cell ratio (normalised) [11]: 1.08 (inactive) | normalised cell number [11, 16]: 1.08 | normalised cell number [11, 17]: 1.16 | z-score [12, 18]: 0.0477 (inactive) and 0.409 (inactive) and -0.211 (inactive) | z-score [12, 19]: 0.0479 and 0.424 and 0.901 | remaining NAD [13]: 10 nM (inactive) | luciferase signal [14]: 108 AU (inactive) | log fold change Tl+ flux (F380Y): 0.0305 (inactive) | log fold change Tl+ flux (F380Y/beta1): -0.00694 (inactive) | log fold change Tl+ flux (F380Y/beta2Delta): -0.0245 (inactive)

NCCc1ccc(O)c(O)c1
nuclear beta-catenin stimulation ([1]; at 10 µM): 1.1% (inactive) | nuclear beta-catenin stimulation ([1]; stimulation, at 2 µM): 0.8% | insulin secretion stimulation [2]: -3% (inactive) | viability decrease [3]: 22.9% (inactive) | tube area decrease [4]: 37.7% (inactive) | GLP1 secretion stimulation [5]: -0.9% (inactive) | inhibition of viability [6]: -9.7% (inactive) | viability decrease (inhibition) [7]: 79.9% (active) | viability decrease (inhibition) [8]: 11.6% (inactive) | inhibition [9]: -4.79% (inactive) | mean signal [10]: 263 (inactive) | red/green cell ratio (normalised) [11]: 1.02 (inactive) and 0.85 (inactive) | normalised cell number [11, 16]: 1.41 and 1.02 | normalised cell number [11, 17]: 1.44 and 0.87 | z-score [12, 18]: -0.31 (inactive) and 0.319 (inactive) | z-score [12, 19]: 0.135 and -0.219 | remaining NAD [13]: 10 nM (inactive) | luciferase signal [14]: 44 AU (inactive) and 204 AU (active) | log fold change Tl+ flux (F380Y): 0.0174 (inactive) | log fold change Tl+ flux (F380Y/beta1): 0.0356 (inactive) | log fold change Tl+ flux (F380Y/beta2Delta): 0.0459 (inactive)

CC(=O)OCC(CCn1cnc2cnc(N)nc21)COC(C)=O
nuclear beta-catenin stimulation ([1]; at 10 µM): 0.9% (inactive) | nuclear beta-catenin stimulation ([1]; stimulation, at 2 µM): 2.8% | insulin secretion stimulation [2]: 0.7% (inactive) | viability decrease [3]: -11.8% (inactive) | tube area decrease [4]: -3.2% (inactive) | GLP1 secretion stimulation [5]: 0.4% (inactive) | inhibition of viability [6]: -2.1% (inactive) | viability decrease (inhibition) [7]: 15.5% (inactive) | viability decrease (inhibition) [8]: -9.1% (inactive) | inhibition [9]: -8.38% (inactive) | mean signal [10]: 292 (inactive) | red/green cell ratio (normalised) [11]: 0.92 (inactive) | normalised cell number [11, 16]: 1.23 | normalised cell number [11, 17]: 1.14 | z-score [12, 18]: -0.188 (inactive) and -0.285 (inactive) and 0.439 (inactive) | z-score [12, 19]: -0.751 and -0.17 and -0.227 | remaining NAD [13]: 10 nM (inactive) | luciferase signal [14]: 160 AU (inactive) | inhibition ([15]; BGB IC20 combo, at 0.005 µM): 1.9% | inhibition ([15]; BGB IC40 combo, at 0.005 µM): -6.07% | inhibition ([15]; BGB IC40 combo, at 0.05 µM): -14.6% | inhibition ([15]; at 0.5 µM): -31.4% (inactive) | inhibition ([15]; cisplatin combo, at 0.05 µM): -17.8% | inhibition ([15]; cisplatin combo, at 0.5 µM): -37.3% | inhibition ([15]; cisplatin combo, at 5 µM): -37.5% | inhibition [15, 20]: -40.1% | log fold change Tl+ flux (F380Y): 0.0311 (inactive) | log fold change Tl+ flux (F380Y/beta1): 0.035 (inactive) | log fold change Tl+ flux (F380Y/beta2Delta): -0.0244 (inactive)

CC1COc2c(N3CCN(C)CC3)c(F)cc3c(=O)c(C(=O)O)cn1c23 (stereo not drawn)
nuclear beta-catenin stimulation ([1]; at 10 µM): -0.3% (inactive) | nuclear beta-catenin stimulation ([1]; stimulation, at 2 µM): -0.9% | insulin secretion stimulation [2]: 3.4% (inactive) | viability decrease [3]: 14.4% (inactive) | tube area decrease [4]: -15.9% (inactive) | GLP1 secretion stimulation [5]: 2.5% (inactive) | inhibition of viability [6]: 0.4% (inactive) | viability decrease (inhibition) [7]: -9.6% (inactive) | viability decrease (inhibition) [8]: -8.7% (inactive) | inhibition [9]: 0.495% (inactive) | mean signal [10]: 237 (inactive) | red/green cell ratio (normalised) [11]: 0.96 (inactive) and 1.29 (inactive) | normalised cell number [11, 16]: 1.1 and 0.91 | normalised cell number [11, 17]: 1.06 and 1.18 | z-score [12, 18]: -0.837 (inactive) and -0.951 (inactive) and -0.349 (inactive) | z-score [12, 19]: -0.0297 and -0.43 and -0.633 | remaining NAD [13]: 10 nM (inactive) | luciferase signal [14]: 60 AU (inactive) | inhibition ([15]; BGB IC20 combo, at 0.005 µM): -17.9% and -25.7% and 9.81% | inhibition ([15]; BGB IC40 combo, at 0.005 µM): -33.2% and -21.8% and -24% | inhibition ([15]; BGB IC40 combo, at 0.05 µM): -26.1% and 10.2% and -18.3% | inhibition ([15]; at 0.5 µM): -27.6% (inactive) and 4.56% (inactive) and -22.5% (inactive) | inhibition ([15]; cisplatin combo, at 0.05 µM): -29.6% and 10.2% and -23% | inhibition ([15]; cisplatin combo, at 0.5 µM): -35.8% and -11.2% and -26.4% | inhibition ([15]; cisplatin combo, at 5 µM): -56.5% and 3.02% and -28.7% | inhibition [15, 20]: -20% and 15.7% and -1.17% | log fold change Tl+ flux (F380Y): 0.0183 (inactive) | log fold change Tl+ flux (F380Y/beta1): -0.00501 (inactive) | log fold change Tl+ flux (F380Y/beta2Delta): 0.0472 (inactive)
